The source of these data is PubChem BioAssay (EPA / NIEHS).

One may read the AC50 as the concentration giving half of the maximal activity seen.

Records with an inconclusive call do not appear. Activity calls are given as the source filed them. The calls were made as follows, unless noted: active = hit-call score of the fitted dose curve at least 0.9, where 1 is the maximum; inactive = score below 0.9.

Read-out in assay [1]: Intercellular Adhesion Molecule 1 (ICAM1), ICAM1 (gene 3383)
Put plainly: BSK_3C_ICAM1: BioMAP Diversity Plus: 3C Assay for Intercellular Adhesion Molecule 1 (ICAM1) Biomarker Activity (AID 2283003). The conditions noted are these: primary human endothelial cells (HUVEC); actives raise or lower the signal. The method in brief:
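Primary human umbilical vein endothelial cells in the BioMAP 3C system were exposed to chemicals for 24 h, then ICAM-1 was quantified by ELISA. Activity was fitted bidirectionally against the DMSO negative control baseline.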

Assay [2] can be described thus: BSK_3C_Proliferation: Cell Proliferation Assessment in the BioMAP Diversity Plus: 3C Assay (AID 2283006).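 As to AC50: potency may reflect either rise or fall in cell number versus DMSO.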 The conditions noted are these: primary human endothelial cells (HUVEC). The essentials: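 Human umbilical vein endothelial cells were grown sub-confluent and exposed to chemical for 48 h, then fixed with 10% TCA and stained with 0.1% sulforhodamine B; absorbance at 560 nm gave relative cell number, fitted bidirectionally against DMSO baseline.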

For assay [3], the target named is Peroxisome proliferator-activated receptor gamma (Homo sapiens) (UniProt P37231). Put plainly: ATG_PPARg_TRANS: Attagene TRANS-FACTORIAL HepG2 Assay for human Peroxisome Proliferator-activated Receptor-gamma (PPARg) (AID 2283007; active = hit-call score of the fitted dose curve at least 0.9, where 1 is the maximum). The essentials:
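HepG2 cells transiently transfected with multiplexed GAL4-UAS reporter units and exogenous chimeric NR-Gal4 proteins; reporter mRNA quantified after 24 h compound exposure by RT-PCR, fluorescent labelling, HpaI digestion and capillary electrophoresis; gain-of-signal fitted versus DMSO baseline.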

The target in assay [4] is Nuclear receptor subfamily 1 group I member 2 (Homo sapiens) (UniProt O75469). Description: ATG_PXR_TRANS: Attagene TRANS-FACTORIAL HepG2 Assay for human Pregnane X Receptor (PXR) (AID 2283008; active = hit-call score of the fitted dose curve at least 0.9, where 1 is the maximum). The essentials: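 Read-out is fluorescence of labelled reporter cDNA fragments separated by capillary electrophoresis after RT-PCR and HpaI digestion. Source: HepG2 cells carrying PXR-GAL4/UAS reporter constructs, treated 24 h; activity fitted upward relative to DMSO.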

The target in assay [5] is human RAR-related Orphan Receptor beta (RORb), RORB (gene 6096) (UniProt Q92753). Description: ATG_RORb_TRANS: Attagene TRANS-FACTORIAL HepG2 Assay for human RAR-related Orphan Receptor beta (RORb) (AID 2283010; active = hit-call score of the fitted dose curve at least 0.9, where 1 is the maximum). The essentials: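 HepG2 cells were transiently transfected with multiplexed GAL4-UAS reporter units expressing chimeric nuclear receptor–GAL4 proteins, then dosed for 24 h. Reporter mRNA was quantified by RT-PCR with fluorescent labelling and capillary electrophoresis; gain of signal was fitted relative to DMSO.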

The target in assay [6] is human RAR-related Orphan Receptor gamma (RORg), RORC (gene 6097) (UniProt P51449). Description: ATG_RORg_TRANS: Attagene TRANS-FACTORIAL HepG2 Assay for human RAR-related Orphan Receptor gamma (RORg) (AID 2283011; active = hit-call score of the fitted dose curve at least 0.9, where 1 is the maximum). The method in brief: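 Reporter transcripts from a transfected RORg-GAL4 chimera in HepG2 cells were quantified 24 h after dosing by RT-PCR, 6-FAM labelling, HpaI digestion and capillary electrophoresis; increases over DMSO baseline were fitted.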

Assay [7] concerns the target human Thyroid Receptor alpha (THRa1), THRA (gene 7067) (UniProt P10827). Description: ATG_THRa1_TRANS: Attagene TRANS-FACTORIAL HepG2 Assay for human Thyroid Receptor alpha (THRa1) (AID 2283014; active = hit-call score of the fitted dose curve at least 0.9, where 1 is the maximum). The method in brief: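 Transcripts from GAL4-UAS-driven reporters, measured after 24 h compound exposure by RT-PCR plus capillary electrophoresis of 6-FAM-labeled fragments, were fitted for gain of signal relative to DMSO. Cells: transiently transfected HepG2 expressing NR-Gal4 chimeras.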

Read-out in assay [8]: E-selectin (Homo sapiens) (UniProt P16581)
Description: BSK_3C_Eselectin: BioMAP Diversity Plus: 3C Assay for Eselectin Biomarker Activity (AID 2283015).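 As to outcome: cell surface E-selectin protein quantified by ELISA 24 h after dosing.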 The settings on record: primary human endothelial cells (HUVEC); actives raise or lower the signal. The method in brief: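 E-selectin ELISA readout, fitted bidirectionally relative to DMSO, taken 24 h post-dosing in HUVEC cultures of the 3C system. Overt cytotoxicity tracked with sulforhodamine B staining of parallel wells.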

Read-out in assay [9]: Interleukin-1 alpha (IL1a), IL1A (gene 3552)
Put plainly: BSK_BE3C_IL1a: BioMAP Diversity Plus: BE3C Assay for Interleukin-1 alpha (IL1a) Biomarker Activity (AID 2283016). The settings on record: primary human bronchial epithelial cells; actives raise or lower the signal. The essentials:
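Human primary bronchial epithelial cells (BE3C system) were dosed with compound and IL-1a measured by ELISA 24 h later. Activity was fitted bidirectionally against DMSO baseline; cytotoxicity was tracked in parallel cultures by SRB total-protein staining.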

Read-out in assay [10]: Monocyte Chemoattractant Protein-1 (MCP1), CCL2 (gene 6347)
Description: BSK_4H_MCP1: BioMAP Diversity Plus: 4H Assay for Monocyte Chemoattractant Protein-1 (MCP1) Biomarker Activity (AID 2283018). The conditions noted are these: primary human endothelial cells (HUVEC); actives raise or lower the signal. The method in brief:
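Human umbilical vein endothelial cells (4H system) dosed with chemical; MCP-1 measured by ELISA 24 h after dosing. Bidirectional curve fitting against DMSO negative control as baseline; parallel SRB total-protein staining tracks overt cytotoxicity.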

Read-out in assay [11]: Human Leukocyte Antigen - DR isotype (HLADR), HLA-DRA (gene 3122)
Put plainly: BSK_3C_HLADR: BioMAP Diversity Plus: 3C Assay for Human Leukocyte Antigen - DR isotype (HLADR) Biomarker Activity (AID 2283019).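 As to outcome: ELISA of cell-surface HLA-DR on HUVEC 24 h after dosing.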 The settings on record: primary human endothelial cells (HUVEC); actives raise or lower the signal. The essentials: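 Bidirectional fitting against DMSO was applied to the HLA-DR ELISA signal from human umbilical vein endothelial cells, 24 h post-dose. Cytotoxicity came from parallel SRB total-protein staining; 3C proliferation was counted by SRB at 48 h.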

Read-out in assay [12]: Interleukin-8 (IL8), CXCL8 (gene 3576)
Put plainly: BSK_3C_IL8: BioMAP Diversity Plus: 3C Assay for Interleukin-8 (IL8) Biomarker Activity (AID 2283020). The settings on record: primary human endothelial cells (HUVEC); actives raise or lower the signal. The essentials:
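Primary human umbilical vein endothelial cells (3C system) were exposed to test chemical for 24 h, then IL-8 was quantified by ELISA. Responses were fitted bidirectionally against DMSO vehicle as baseline.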

Read-out in assay [13]: Monokine induced gamma interferon (MIG), CXCL9 (gene 4283)
Put plainly: BSK_3C_MIG: BioMAP Diversity Plus: 3C Assay for Monokine induced gamma interferon (MIG) Biomarker Activity (AID 2283021). The settings on record: primary human endothelial cells (HUVEC); actives raise or lower the signal. The method in brief: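 Primary human umbilical vein endothelial cells in the 3C system were exposed to chemical for 24 h, after which MIG was quantified by ELISA. Activity was fitted bidirectionally against DMSO as negative control and baseline.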

In assay [14] the target is Retinoic acid receptor RXR-alpha (Homo sapiens) (UniProt P19793). Description: ATG_RXRa_TRANS: Attagene TRANS-FACTORIAL HepG2 Assay for human Retinoid X Receptor alpha (RXRa) (AID 2283012; active = hit-call score of the fitted dose curve at least 0.9, where 1 is the maximum). The method in brief: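 HepG2 cells transiently transfected with multiplexed GAL4-UAS reporter units and chimeric NR-GAL4 fusions, dosed 24 h. Reporter mRNA measured by RT-PCR, FAM labelling, HpaI digestion and capillary electrophoresis; gain-of-signal fitted relative to DMSO baseline.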

Assay [15] has as its target human Retinoid X Receptor beta (RXRb), RXRB (gene 6257) (UniProt P28702). Put plainly: ATG_RXRb_TRANS: Attagene TRANS-FACTORIAL HepG2 Assay for human Retinoid X Receptor beta (RXRb) (AID 2283013; active = hit-call score of the fitted dose curve at least 0.9, where 1 is the maximum). The essentials:
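HepG2 cells transiently transfected with multiplexed reporter units driven by GAL4-UAS and exogenous chimeric NR-Gal4 proteins; treated 24 h. Reporter mRNA measured by RT-PCR, 6-FAM labelling and capillary electrophoresis; gain-of-signal fitted versus DMSO baseline.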

For assay [16], the target named is human Retinoic Acid Receptor beta (RARb), RARB (gene 5915) (UniProt P10826). Description: ATG_RARb_TRANS: Attagene TRANS-FACTORIAL HepG2 Assay for human Retinoic Acid Receptor beta (AID 2283004; active = hit-call score of the fitted dose curve at least 0.9, where 1 is the maximum). The essentials:
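Induction of reporter mRNA from a chimeric RARb-Gal4 construct was measured by RT-PCR, FAM labelling, HpaI digestion and capillary electrophoresis. Measurements followed 24 h compound treatment of transiently transfected human HepG2 liver cells, with DMSO as baseline.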

The target of assay [17] is Retinoic acid receptor alpha (Homo sapiens) (UniProt P10276). Description: ATG_RARa_TRANS: Attagene TRANS-FACTORIAL HepG2 Assay for human Retinoic Acid Receptor alpha (RARa) (AID 2283005; active = hit-call score of the fitted dose curve at least 0.9, where 1 is the maximum;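 also: potency for increased reporter signal meaning RARa activation over DMSO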). The method in brief:
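Reporter transcripts, measured by RT-PCR with fluorescent labeling and capillary electrophoresis after 24 h dosing, reflect activity of an exogenous human RARa–GAL4 fusion in transiently transfected HepG2. Fitted for increase relative to DMSO.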

The target of assay [18] is human Retinoic Acid Receptor gamma (RARg), RARG (gene 5916) (UniProt P13631). Description: ATG_RARg_TRANS: Attagene TRANS-FACTORIAL HepG2 Assay for human Retinoic Acid Receptor gamma (RARg) (AID 2283009; active = hit-call score of the fitted dose curve at least 0.9, where 1 is the maximum). The method in brief:
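HepG2 cells transiently transfected with multiplexed reporter units expressing chimeric RARg-GAL4 and GAL4-UAS-driven reporters; 24 h compound exposure. Reporter mRNA quantified by RT-PCR with fluorescent labelling and capillary electrophoresis; gain-of-signal fitted relative to DMSO baseline.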

Chain of Peroxisome proliferator-activated receptor gamma (Homo sapiens) (P37231 whole entry, looked up, the tested form may be a part): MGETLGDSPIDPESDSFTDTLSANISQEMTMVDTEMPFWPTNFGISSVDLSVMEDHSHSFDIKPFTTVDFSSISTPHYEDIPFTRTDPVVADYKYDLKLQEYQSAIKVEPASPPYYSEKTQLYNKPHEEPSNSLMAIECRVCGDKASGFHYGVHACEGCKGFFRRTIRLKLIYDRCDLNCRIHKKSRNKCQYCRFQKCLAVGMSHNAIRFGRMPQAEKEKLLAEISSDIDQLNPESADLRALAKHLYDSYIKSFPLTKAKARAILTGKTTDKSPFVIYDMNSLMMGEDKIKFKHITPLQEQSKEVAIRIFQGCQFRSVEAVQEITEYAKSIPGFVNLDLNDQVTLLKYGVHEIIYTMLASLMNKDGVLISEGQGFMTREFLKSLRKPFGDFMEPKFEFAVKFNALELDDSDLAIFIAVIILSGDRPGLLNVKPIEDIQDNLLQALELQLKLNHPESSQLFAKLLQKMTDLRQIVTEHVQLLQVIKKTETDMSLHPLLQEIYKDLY
Chain of E-selectin (Homo sapiens) (P16581 whole entry, looked up): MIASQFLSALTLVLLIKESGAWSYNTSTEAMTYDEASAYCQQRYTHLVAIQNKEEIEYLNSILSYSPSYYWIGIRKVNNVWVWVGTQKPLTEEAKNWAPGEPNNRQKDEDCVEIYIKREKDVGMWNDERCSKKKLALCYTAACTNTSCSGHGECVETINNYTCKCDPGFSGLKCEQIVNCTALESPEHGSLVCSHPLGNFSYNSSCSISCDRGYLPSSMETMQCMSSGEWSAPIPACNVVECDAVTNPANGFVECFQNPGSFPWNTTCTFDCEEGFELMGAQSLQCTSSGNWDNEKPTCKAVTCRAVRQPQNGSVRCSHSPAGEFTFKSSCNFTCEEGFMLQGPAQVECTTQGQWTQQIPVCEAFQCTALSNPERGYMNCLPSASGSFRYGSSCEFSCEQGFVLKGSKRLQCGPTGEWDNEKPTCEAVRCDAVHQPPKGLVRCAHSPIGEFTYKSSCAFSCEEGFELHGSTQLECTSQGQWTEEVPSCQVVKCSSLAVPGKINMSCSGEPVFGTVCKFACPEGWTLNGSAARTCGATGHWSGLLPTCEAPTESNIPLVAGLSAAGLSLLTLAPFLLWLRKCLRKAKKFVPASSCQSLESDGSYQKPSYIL
Chain of Nuclear receptor subfamily 1 group I member 2 (Homo sapiens) (O75469 whole entry, looked up, the tested form may be a part): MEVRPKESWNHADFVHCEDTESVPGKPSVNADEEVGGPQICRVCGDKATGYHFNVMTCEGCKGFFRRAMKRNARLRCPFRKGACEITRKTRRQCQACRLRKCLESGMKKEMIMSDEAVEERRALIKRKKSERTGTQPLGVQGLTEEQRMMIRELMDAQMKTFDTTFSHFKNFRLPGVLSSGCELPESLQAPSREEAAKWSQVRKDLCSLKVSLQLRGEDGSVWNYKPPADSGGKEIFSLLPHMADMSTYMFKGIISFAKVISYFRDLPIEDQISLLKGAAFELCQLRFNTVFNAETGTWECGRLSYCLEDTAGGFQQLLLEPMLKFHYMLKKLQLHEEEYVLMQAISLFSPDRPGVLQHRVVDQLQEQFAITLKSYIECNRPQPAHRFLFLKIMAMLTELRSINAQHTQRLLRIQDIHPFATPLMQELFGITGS
Chain of human Thyroid Receptor alpha (THRa1), THRA (gene 7067) (P10827 whole entry, looked up, the tested form may be a part): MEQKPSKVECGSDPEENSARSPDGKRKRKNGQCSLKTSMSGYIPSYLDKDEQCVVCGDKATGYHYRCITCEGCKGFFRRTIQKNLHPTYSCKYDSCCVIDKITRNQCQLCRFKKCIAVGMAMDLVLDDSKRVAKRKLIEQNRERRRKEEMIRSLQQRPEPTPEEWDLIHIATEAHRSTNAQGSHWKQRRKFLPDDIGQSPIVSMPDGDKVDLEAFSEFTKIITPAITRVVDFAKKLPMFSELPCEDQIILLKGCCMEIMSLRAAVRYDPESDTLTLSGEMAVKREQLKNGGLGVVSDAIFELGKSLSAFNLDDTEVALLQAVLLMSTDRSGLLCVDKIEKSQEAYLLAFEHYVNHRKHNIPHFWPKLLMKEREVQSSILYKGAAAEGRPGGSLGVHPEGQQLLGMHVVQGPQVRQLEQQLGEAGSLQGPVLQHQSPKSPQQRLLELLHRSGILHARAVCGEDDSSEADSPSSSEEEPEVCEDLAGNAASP
Chain of Retinoic acid receptor RXR-alpha (Homo sapiens) (P19793 whole entry, looked up, the tested form may be a part): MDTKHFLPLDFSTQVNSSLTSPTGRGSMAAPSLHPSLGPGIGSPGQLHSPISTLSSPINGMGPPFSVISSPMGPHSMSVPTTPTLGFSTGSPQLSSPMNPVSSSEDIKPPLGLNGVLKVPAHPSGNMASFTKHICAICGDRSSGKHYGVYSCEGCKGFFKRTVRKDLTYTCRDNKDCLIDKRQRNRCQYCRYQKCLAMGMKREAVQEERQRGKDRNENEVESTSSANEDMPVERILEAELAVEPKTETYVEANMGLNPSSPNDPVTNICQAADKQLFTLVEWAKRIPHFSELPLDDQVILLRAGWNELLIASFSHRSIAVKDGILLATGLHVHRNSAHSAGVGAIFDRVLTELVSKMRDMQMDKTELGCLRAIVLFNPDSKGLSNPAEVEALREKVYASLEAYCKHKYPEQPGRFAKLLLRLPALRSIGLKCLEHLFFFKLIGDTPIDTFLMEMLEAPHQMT
Chain of human RAR-related Orphan Receptor beta (RORb), RORB (gene 6096) (Q92753 whole entry, looked up, the tested form may be a part): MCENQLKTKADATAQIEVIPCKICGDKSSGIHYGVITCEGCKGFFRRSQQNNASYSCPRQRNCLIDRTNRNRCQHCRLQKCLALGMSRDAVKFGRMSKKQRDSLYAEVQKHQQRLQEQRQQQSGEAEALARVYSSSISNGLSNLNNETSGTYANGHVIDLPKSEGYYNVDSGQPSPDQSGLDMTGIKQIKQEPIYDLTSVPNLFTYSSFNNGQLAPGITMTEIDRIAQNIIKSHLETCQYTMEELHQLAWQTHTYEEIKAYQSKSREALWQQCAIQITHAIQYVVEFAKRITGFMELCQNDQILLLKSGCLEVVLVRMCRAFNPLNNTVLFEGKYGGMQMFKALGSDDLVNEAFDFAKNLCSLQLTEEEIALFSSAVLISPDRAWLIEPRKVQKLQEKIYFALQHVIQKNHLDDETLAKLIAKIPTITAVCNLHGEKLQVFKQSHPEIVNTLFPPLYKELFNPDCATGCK
Chain of human Retinoic Acid Receptor beta (RARb), RARB (gene 5915) (P10826 whole entry, looked up, the tested form may be a part): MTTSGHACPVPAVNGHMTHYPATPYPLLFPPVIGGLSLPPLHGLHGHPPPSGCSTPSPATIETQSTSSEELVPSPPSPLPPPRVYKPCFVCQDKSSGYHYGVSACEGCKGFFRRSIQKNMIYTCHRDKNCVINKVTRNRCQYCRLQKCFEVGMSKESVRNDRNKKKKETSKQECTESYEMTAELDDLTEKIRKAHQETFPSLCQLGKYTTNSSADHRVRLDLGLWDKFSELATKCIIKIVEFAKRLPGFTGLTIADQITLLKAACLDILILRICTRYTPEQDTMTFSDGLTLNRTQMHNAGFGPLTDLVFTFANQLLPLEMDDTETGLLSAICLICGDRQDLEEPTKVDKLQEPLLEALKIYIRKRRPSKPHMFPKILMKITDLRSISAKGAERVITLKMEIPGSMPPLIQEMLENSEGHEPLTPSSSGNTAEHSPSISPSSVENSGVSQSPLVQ
Chain of human Retinoid X Receptor beta (RXRb), RXRB (gene 6257) (P28702 whole entry, looked up, the tested form may be a part): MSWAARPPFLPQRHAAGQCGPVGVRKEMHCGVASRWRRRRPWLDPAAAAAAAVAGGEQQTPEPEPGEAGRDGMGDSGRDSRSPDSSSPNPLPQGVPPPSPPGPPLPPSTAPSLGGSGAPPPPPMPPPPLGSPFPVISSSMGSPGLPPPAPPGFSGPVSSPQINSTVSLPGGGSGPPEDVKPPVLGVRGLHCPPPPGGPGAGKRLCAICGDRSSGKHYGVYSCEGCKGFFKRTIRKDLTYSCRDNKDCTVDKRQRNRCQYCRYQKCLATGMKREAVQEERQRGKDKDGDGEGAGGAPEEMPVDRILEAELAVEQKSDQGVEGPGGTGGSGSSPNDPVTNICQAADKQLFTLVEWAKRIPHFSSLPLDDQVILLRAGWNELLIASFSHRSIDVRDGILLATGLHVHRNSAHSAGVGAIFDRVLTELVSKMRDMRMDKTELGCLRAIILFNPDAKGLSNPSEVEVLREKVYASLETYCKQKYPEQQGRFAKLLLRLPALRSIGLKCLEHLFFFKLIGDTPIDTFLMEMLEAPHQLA
Chain of human RAR-related Orphan Receptor gamma (RORg), RORC (gene 6097) (P51449 whole entry, looked up, the tested form may be a part): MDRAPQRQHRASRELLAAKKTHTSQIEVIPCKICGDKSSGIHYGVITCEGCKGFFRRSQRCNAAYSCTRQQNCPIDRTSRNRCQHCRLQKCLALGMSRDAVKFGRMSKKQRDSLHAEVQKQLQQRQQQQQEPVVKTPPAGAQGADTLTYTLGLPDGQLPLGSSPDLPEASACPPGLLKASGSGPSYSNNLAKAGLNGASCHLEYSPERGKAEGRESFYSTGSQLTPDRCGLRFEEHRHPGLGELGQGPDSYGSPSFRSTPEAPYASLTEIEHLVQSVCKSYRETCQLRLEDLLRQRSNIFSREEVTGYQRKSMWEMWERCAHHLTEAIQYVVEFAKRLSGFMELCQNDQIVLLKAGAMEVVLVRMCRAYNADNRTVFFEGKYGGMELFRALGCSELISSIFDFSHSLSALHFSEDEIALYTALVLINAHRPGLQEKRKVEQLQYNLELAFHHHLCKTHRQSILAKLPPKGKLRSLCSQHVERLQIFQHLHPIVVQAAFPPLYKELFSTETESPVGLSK
Chain of human Retinoic Acid Receptor gamma (RARg), RARG (gene 5916) (P13631 whole entry, looked up, the tested form may be a part): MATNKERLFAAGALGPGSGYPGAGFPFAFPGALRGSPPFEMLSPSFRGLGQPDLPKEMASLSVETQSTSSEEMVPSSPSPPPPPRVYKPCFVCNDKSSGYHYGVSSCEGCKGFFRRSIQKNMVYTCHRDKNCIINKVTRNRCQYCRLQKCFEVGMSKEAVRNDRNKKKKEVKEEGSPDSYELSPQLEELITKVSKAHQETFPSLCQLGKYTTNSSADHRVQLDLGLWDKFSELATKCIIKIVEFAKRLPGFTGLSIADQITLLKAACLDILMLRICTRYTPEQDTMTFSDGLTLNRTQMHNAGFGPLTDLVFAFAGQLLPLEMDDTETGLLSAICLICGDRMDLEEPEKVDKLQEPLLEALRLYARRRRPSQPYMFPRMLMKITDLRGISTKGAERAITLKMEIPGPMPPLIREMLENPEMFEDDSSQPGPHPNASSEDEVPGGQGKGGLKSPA

As for `CCN(CC)C(=O)C(Cl)=C(C)OP(=O)(OC)OC`, the result in assay [1], in assay [2], in [3], in assay [4], in [5] and in assay [6] was inactive. Further, the call in assay [7], in [8], in assay [9], in assay [10], in assay [11] and in [12] was inactive. The outcome in assay [13] was inactive.

As to `c1ccc(-c2cccc(-c3ccccc3)c2)cc1`, the result in [1], in [3], in assay [5], in assay [14], in [7] and in assay [13] was inactive. The AC50 in assay [2] is 13.2 µM (active); in assay [4], 11.5 µM (active); in assay [15], 7.98 µM (active); in assay [8] it was 11.4 µM (active); in [9] it was 11.6 µM (active); in assay [10], 5.91 µM (active). The half-maximal activity concentration (AC50) in [11] is 9.9 µM (active).

`CC(C)(COCC1CO1)COCC1CO1` (centres undefined): the result in assay [1], in assay [16], in assay [3], in assay [4], in [6] and in assay [7] was inactive. Moreover, the result in [8], in [9], in [10] and in assay [13] was inactive. The AC50 in [2] and in [11] was 20 µM (active) each time.

Turning to `CC(C)(C)c1cc([N+](=O)[O-])cc(C(C)(C)C)c1O`, the result in assay [1], in [16], in assay [18], in [7], in assay [9] and in [10] was inactive. Also, the outcome in assay [12] and in assay [13] was inactive. Moreover, the concentration at half-maximal activity (AC50) in [17] is 2.37 µM (active); in [2], 0.704 µM (active); in assay [3], 5.15 µM (active); in [4], 6.49 µM (active); in [14], 26.7 µM (active); in [15], 2.54 µM (active). The AC50 in assay [8] is 0.549 µM (active); in [11], 0.016 µM (active).
